Assay results as given in PubChem BioAssay (NCATS).
Results filed as inconclusive are left out. Active and inactive are the calls of the source. The call rests on the fitted dose curve; in most records, active means well fitted curve in the direction sought with a large enough effect; inconclusive means small, poorly fitted or top-dose-only effect, or another doubt; inactive means no such curve, though single readings can be large; an effect the other way counts as inactive or inconclusive.

What was measured:
Hek293T = experiment: Primary qHTS to identify gynecologic anti-cancer compounds using libraries of approved drugs and bioactive compounds (AID 1345084); details: Gynecologic cancer cell panel viability, ATPlite luminescence, 48 h, control line for the selectivity index; series mostly up to 57.5 µM; further: nearly all actives have a fitted effect of over 55% in size
Outline: (§1)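 Cytotoxicity screen measuring ATP content by luciferase luminescence. Each compound is applied at five concentrations for 48 h at 37 C with 5% CO2.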

JEG-3 = experiment: as above; details: Gynecologic cancer cell panel viability, ATPlite luminescence, 48 h; series mostly up to 57.5 µM
Outline: as §1

OV90 = experiment: as above; details: Gynecologic cancer cell panel viability, ATPlite luminescence, 48 h; series mostly up to 57.5 µM
Outline: as §1

SKOV3 = experiment: as above; details: Gynecologic cancer cell panel viability, ATPlite luminescence, 48 h; series mostly up to 57.5 µM
Outline: as §1

Tov-21-G = experiment: as above; details: Gynecologic cancer cell panel viability, ATPlite luminescence, 48 h; series mostly up to 57.5 µM
Outline: as §1

Tov112D = experiment: as above; details: Gynecologic cancer cell panel viability, ATPlite luminescence, 48 h; series mostly up to 57.5 µM
Outline: as §1

[1] = Drug repurposing screens with cells derived from glioblastoma tumor samples (AID 1345199); details: GBM patient neurospheres viability, ATP luminescence, 48 h; further: nearly all actives have a fitted effect of over 40% in size; further: potency means the concentration at half of the fitted maximal effect
Outline: (§2)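 Primary testing used CD133+ neurospheres from four GBM patients, seven concentrations, 48 h exposure and ATP-based viability; confirmation added three slower-growing patient lines.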

PA-1 = experiment: Primary qHTS to identify gynecologic anti-cancer compounds using libraries of approved drugs and bioactive compounds (AID 1345084); details: Gynecologic cancer cell panel viability, ATPlite luminescence, 48 h; series mostly up to 57.5 µM; further: nearly all actives have a fitted effect of over 55% in size
Outline: as §1

astro = experiment: Drug repurposing screens with cells derived from glioblastoma tumor samples (AID 1345199); details: viability, ATP luminescence, 48 h; series mostly up to 45.9 µM; further: nearly all actives have a fitted effect of over 40% in size; further: potency means the concentration at half of the fitted maximal effect
Outline: as §2

[2] = at 45.9 µM (top of the series), tumour line B
[3] = at 45.9 µM (top of the series), tumour line D
[4] = at 46.1 µM (top of the series), tumour line C
[5] = at 46 µM (top of the series), tumour line A
[6] = at 20 µM (top of the series), tumour line C
[7] = at 21.2 µM (top of the series), tumour line B
[8] = at 21.2 µM (top of the series), tumour line D
On the % scale 0 is the no-effect control and ±100 the full control effect.

NC(=O)n1c(O)c(C(=O)c2cccs2)c2cc(Cl)ccc21
inactive: Potency (Hek293T) | Potency (JEG-3) | Potency (OV90) | Potency (SKOV3) | Potency (Tov-21-G) | Potency (Tov112D) | activity, negative = cell killing [1, 2] -6.38% | activity, negative = cell killing [1, 3] -26.9%
active: Potency ([1]; tumour line A) 22.4 µM | Potency ([1]; tumour line C) 18.4 µM

CCN(CC)CCNC(=O)c1cc(Br)c(N)cc1OC
active: Potency ([1]; tumour line A) 7.94 µM
inactive: Potency (Hek293T) | Potency (JEG-3) | Potency (PA-1) | Potency (SKOV3) | Potency (Tov-21-G) | Potency (Tov112D) | activity, negative = cell killing [1, 2] -11.2% | activity, negative = cell killing [1, 3] -11.8% | activity, negative = cell killing [1, 4] -28.9% | Potency (astro)

CN1CCN(C2=Nc3cc(F)ccc3Cc3ccccc32)CC1
inactive: Potency (Hek293T) | Potency (JEG-3) | Potency (PA-1) | Potency (SKOV3) | Potency (Tov-21-G) | Potency (Tov112D) | Potency (astro)

CC1(COc2ccc(CC3SC(=O)NC3=O)cc2)CCCCC1 (stereo not drawn)
inactive: Potency (Hek293T) | Potency (JEG-3) | Potency (PA-1) | Potency (SKOV3) | Potency (Tov-21-G) | Potency (Tov112D)

O=C(Oc1cccc2cccnc12)c1ccccc1
inactive: Potency (Hek293T) | Potency (JEG-3) | Potency (OV90) | Potency (Tov-21-G) | Potency (Tov112D) | activity, negative = cell killing [1, 2] -24.1% | activity, negative = cell killing [1, 3] -26.2% | activity, negative = cell killing [1, 4] -9.14% | Potency (astro)

O=C(NCCc1c[nH]c2ccccc12)c1cccnc1
inactive: Potency (Hek293T) | Potency (JEG-3) | Potency (PA-1) | Potency (SKOV3) | Potency (Tov-21-G) | Potency (Tov112D) | activity, negative = cell killing [1, 2] -17.4% | Potency (astro)

Nc1nc(N)c(-c2ccccc2)s1
inactive: Potency (Hek293T) | Potency (JEG-3) | Potency (OV90) | Potency (SKOV3) | Potency (Tov-21-G) | Potency (Tov112D) | activity, negative = cell killing [1, 2] -11% | activity, negative = cell killing [1, 3] 8.98% | activity, negative = cell killing [1, 5] -29.6% | activity, negative = cell killing [1, 4] -25.4% | Potency (astro)

O=[N+]([O-])c1ccc(/C=N\O)o1
inactive: Potency (Hek293T) | Potency (JEG-3) | Potency (PA-1) | Potency (SKOV3) | Potency (Tov-21-G) | Potency (Tov112D) | activity, negative = cell killing [1, 2] -7.45% | activity, negative = cell killing [1, 3] -31.7% | activity, negative = cell killing [1, 4] 1.04% | Potency (astro)

CC(O)Cn1cnc2c1c(=O)n(C)c(=O)n2C (stereo not drawn)
inactive: Potency (Hek293T) | Potency (JEG-3) | Potency (OV90) | Potency (SKOV3) | Potency (Tov-21-G) | Potency (Tov112D) | activity, negative = cell killing [1, 6] 7.77% | activity, negative = cell killing [1, 7] -9.45% | activity, negative = cell killing [1, 8] -12.1% | activity, negative = cell killing ([1]; at 21.3 µM (top of the series), tumour line A) -14.4% | Potency (astro)

C#C[C@]1(O)CC[C@H]2[C@@H]3CCC4=CC(=O)CC[C@@H]4[C@H]3CC[C@@]21CC
inactive: Potency (Hek293T) | Potency (JEG-3) | Potency (OV90) | Potency (SKOV3) | Potency (Tov-21-G) | Potency (Tov112D) | activity, negative = cell killing [1, 2] -8.91% | activity, negative = cell killing [1, 3] -3.36% | activity, negative = cell killing [1, 4] 6% | Potency (astro)

O=C1OC(CN2CCOCC2)CN1/N=C/c1ccc([N+](=O)[O-])o1 (stereo not drawn)
inactive: Potency (Hek293T) | Potency (JEG-3) | Potency (PA-1) | Potency (SKOV3) | Potency (Tov-21-G) | Potency (Tov112D) | activity, negative = cell killing [1, 6] -25.2% | activity, negative = cell killing [1, 7] 2.66% | activity, negative = cell killing [1, 8] -3.22% | Potency (astro)

Cc1nc(-c2ccc(Cl)cc2)oc1COC(C)(C)C(=O)O
inactive: Potency (Hek293T) | Potency (JEG-3) | Potency (PA-1) | Potency (SKOV3) | Potency (Tov-21-G) | Potency (Tov112D) | activity, negative = cell killing [1, 2] -18.8% | activity, negative = cell killing [1, 3] -2.81% | activity, negative = cell killing [1, 4] -9.1% | Potency (astro)

CCOc1ccc(NC(C)=O)cc1
inactive: Potency (Hek293T) | Potency (JEG-3) | Potency (PA-1) | Potency (SKOV3) | Potency (Tov-21-G) | Potency (Tov112D) | activity, negative = cell killing [1, 2] 4.81% | activity, negative = cell killing [1, 3] -8.88% | activity, negative = cell killing [1, 5] -27% | activity, negative = cell killing [1, 4] -1.2% | Potency (astro)

O=S(=O)(O)c1ccc(O)cc1
inactive: Potency (Hek293T) | Potency (JEG-3) | Potency (PA-1) | Potency (SKOV3) | Potency (Tov-21-G) | Potency (Tov112D) | activity, negative = cell killing [1, 2] -17.6% | activity, negative = cell killing [1, 3] -11% | activity, negative = cell killing [1, 4] -1.85% | Potency (astro)

CCOc1ccccc1OCCN[C@H](C)Cc1ccc(OC)c(S(N)(=O)=O)c1
active: Potency ([1]; tumour line A) 35.5 µM
inactive: Potency (Hek293T) | Potency (JEG-3) | Potency (PA-1) | Potency (SKOV3) | Potency (Tov-21-G) | Potency (Tov112D) | activity, negative = cell killing [1, 2] -15.7% | activity, negative = cell killing [1, 3] -16.9% | activity, negative = cell killing [1, 4] -16.6% | Potency (astro)

O=C(O)CCc1nc2ccccc2[nH]1
inactive: Potency (Hek293T) | Potency (JEG-3) | Potency (OV90) | Potency (SKOV3) | Potency (Tov-21-G) | Potency (Tov112D) | activity, negative = cell killing [1, 2] -11.4% | activity, negative = cell killing [1, 3] 5.36% | activity, negative = cell killing [1, 5] -40.1% | activity, negative = cell killing [1, 4] -13.5% | Potency (astro)

CC(=O)OC[C@H]1O[C@@H](n2ncc(=O)[nH]c2=O)[C@H](OC(C)=O)[C@@H]1OC(C)=O
inactive: Potency (Hek293T) | Potency (JEG-3) | Potency (OV90) | Potency (SKOV3) | Potency (Tov112D) | activity, negative = cell killing [1, 3] -20.8% | activity, negative = cell killing [1, 5] -30.4%
